Only some compounds are listed: those with a hit (about 18% of all), similar ones and a draw of the others.
CtBP-E1A blk = CtBP/E1A binding inhibition. 340,000 compounds, 0.49% hits. AlphaScreen GST-E1A/His-CtBP binding, 1536-well; stronger effect = lower value. activity change, % (concentration not given with the values); in the data active = activity change below about -65%; inconclusive = mostly about -30% to -63%
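Steps: dispense buffer (Tris pH 8.0, NaCl 300 mM, TCEP 1 mM, BSA, Tween 20); add 5X protein mix (GST-E1A, His-CtBP, 125 nM each); pin 23 nL compound; 2 h at 37 °C, dark; add 5X beads (50 ug/mL); 1 h; read.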
DT40 TDP1 no CPT = qHTS for Inhibitors of human tyrosyl-DNA phosphodiesterase 1 (TDP1): qHTS in cells in absence of CPT. DT40 Tdp1-/- hTDP1 cells, no CPT, ATP luminescence, 48 h. Potency, µM (highest dose often 46.2 µM), inactives show at the top dose activity change, negative = growth inhibition, usual class: inhibitors. 420,000 compounds, 15% hits; note: potency is the fitted concentration of half-maximal effect; nearly all actives have a fitted effect of over 55% in size
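Growth kinetics read by CellTiter-Glo luminescence after ≥48 hr at 37 °C. Cells: DT40 Tdp1-/- stably carrying human TDP1, 400 per well, compound exposure in the absence of CPT (DMSO vehicle).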
Six1-Eya2 inh = inhibitors of human Six1/Eya2 interaction. AlphaScreen GST-Six1/His-Eya2 binding, biochemical; stronger effect = lower value. Q15475+O00167. AID 651725. activity change, % (no concentration beside the values). 360,000 compounds, 0.56% hits; in the data active = activity change below about -65%; inconclusive = mostly about -30% to -63%
Target sequence (O00167 whole entry, looked up): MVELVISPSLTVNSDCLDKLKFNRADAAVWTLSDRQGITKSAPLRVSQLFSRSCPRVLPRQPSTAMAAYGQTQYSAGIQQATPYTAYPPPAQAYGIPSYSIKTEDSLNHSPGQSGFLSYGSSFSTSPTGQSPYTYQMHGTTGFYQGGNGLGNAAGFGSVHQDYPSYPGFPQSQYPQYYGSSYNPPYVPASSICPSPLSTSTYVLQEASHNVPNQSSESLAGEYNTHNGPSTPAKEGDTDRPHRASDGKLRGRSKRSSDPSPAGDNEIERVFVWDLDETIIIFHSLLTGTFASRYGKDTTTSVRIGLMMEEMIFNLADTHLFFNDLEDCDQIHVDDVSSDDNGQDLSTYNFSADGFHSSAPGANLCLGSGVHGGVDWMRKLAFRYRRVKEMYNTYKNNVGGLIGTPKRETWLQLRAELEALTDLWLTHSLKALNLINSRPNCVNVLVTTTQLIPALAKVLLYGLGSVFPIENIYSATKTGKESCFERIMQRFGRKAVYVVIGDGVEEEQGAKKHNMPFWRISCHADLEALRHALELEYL
Target sequence (Q15475 whole entry, looked up): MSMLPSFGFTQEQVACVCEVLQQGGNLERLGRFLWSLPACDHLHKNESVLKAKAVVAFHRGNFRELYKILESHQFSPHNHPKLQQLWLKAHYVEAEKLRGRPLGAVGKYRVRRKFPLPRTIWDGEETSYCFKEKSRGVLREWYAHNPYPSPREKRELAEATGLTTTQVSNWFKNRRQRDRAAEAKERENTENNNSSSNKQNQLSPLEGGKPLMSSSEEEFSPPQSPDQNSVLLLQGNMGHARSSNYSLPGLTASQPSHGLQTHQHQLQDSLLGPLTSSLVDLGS
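AlphaScreen with GST-Six1 and His-Eya2 (5X mix: 250 nM and 500 nM), glutathione donor and nickel acceptor beads; buffer 50 mM Tris pH 8.0, 300 mM NaCl, 1 mM TCEP; 1 h at 37 C in the dark.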
TDP1 inh = blocks human tyrosyl-DNA phosphodiesterase 1. Q9NUW8. recombinant TDP1, AlphaScreen DNA substrate cleavage. Potency, µM (top dose mostly 130 µM), inactives show top-dose activity change, negative = inhibition, hits mostly inhibitors. 350,000 compounds, 0.28% hits. AID 485290; note: potency is the fitted concentration of half-maximal effect; nearly all actives have a fitted effect of over 40% in size
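Compounds were preincubated with Tdp1 (1 nM final) for 15 min at room temperature before substrate (15 nM final) started a 5 min reaction; beads (10 ug/ml final) were then added for 10 min before AlphaScreen detection.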
IL-1B inflam inh = blocks inflammasome-driven IL-1 beta release; 360,000 compounds, 4.7% hits; THP-1 LPS/ATP IL-1B secretion, AlphaLISA, 16 h; stronger effect = lower value; activity change, % at 57.5 µM; in the data active = activity change below about -50%; inconclusive = mostly about -30% to -49%
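THP-1 cells pretreated 1 hr with compounds (up to 57.5 uM final), then stimulated with LPS (250 ng/mL final) plus ATP (1.25 mM final); secreted IL-1B measured by AlphaLISA after 16 hr, decreased signal indicating inhibition.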
DT40 TDP1 CPT = DT40-hTDP1 cell growth loss with CPT; AID 686979; chicken DT40 Tdp1-/-;hTDP1 cells + 20 nM CPT, ATP luminescence, 48 h; 420,000 compounds, 12% hits; Potency, µM (top dose mostly 46.2 µM), inactives show top-dose activity change, negative = growth inhibition, most hits filed as inhibitors; note: potency is the fitted concentration of half-maximal effect; nearly all actives have a fitted effect of over 55% in size
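Chicken DT40 Tdp1-/- cells complemented with human TDP1, 400 cells/well, exposed to compounds plus 20 nM camptothecin for at least 48 h at 37 C; viability read as ATP content by CellTiter-Glo luminescence.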
* = called active by the depositor; i = inactive; ? = inconclusive; nt = no result shown; [ ] = remark or other dose. Unless noted, calls come from the whole dose curve; as a rule, active = well fitted curve in the direction sought with a large enough effect; inconclusive = small, poorly fitted or top-dose-only effect, or another doubt; inactive = no such curve, though single readings can be large; an effect the other way counts as inactive or inconclusive. % is set by controls: 0 for no effect and ±100 for the full control effect.

SMILES	CtBP-E1A blk	DT40 TDP1 no CPT	Six1-Eya2 inh	TDP1 inh	IL-1B inflam inh	DT40 TDP1 CPT
Cc1ccc(-c2nn(CCC(=O)O)cc2/C=C\C(=O)c2ccc(Br)cc2)cc1	0	?	10	0%	-25	12µM*
Cc1ccc(C)c(N(C(=O)c2csnn2)C(C(=O)NC2CCCCC2)c2ccncc2)c1 (stereo not drawn)	-15	-22%	-1	-2%[0.0935 µM]	7	-6%
N#Cc1ccc(Oc2ccc(-c3nc4ccccc4nc3-c3ccccc3)cc2)cc1C#N	13	18µM*	2	-3%	-4	9.2µM*
CCOc1cc(C)c(-c2onc(C(F)(F)F)c2-c2csc(C)n2)c(O)c1	2	?	0	4%	-55*	?
COC(=O)[C@]12CCCCC=C1N(Cc1ccccc1)C(=O)[C@H](CC(=O)N1CCCC1)C2	-1	?	6	nt	21	?
Cc1cc(C)c2nc(N3CCC(C(=O)N4CCN(C(=O)c5ccco5)CC4)CC3)sc2c1	-12	15µM*	-16	6%	?	?
Cc1cc[n+](CC(=O)c2ccc(NC(=O)c3ccccc3)cc2)c2ccccc12	-4	3.7µM*	-7	2%	?	8.2µM*
O=C1c2ccccc2C(Nc2cccnc2)N1Cc1ccccc1Cl (stereo not drawn)	-7	21µM*	-3	4%	32	?
Cc1oc(-c2ccccc2F)nc1CS(=O)(=O)CC(=O)NCCc1ccc(Cl)cc1	nt	-27%	nt	1%	nt	?
CC1=[N+]([O-])C(C)(C)C(c2ccc(Br)cc2)=[N+]1[O-]	-2	-3%	6	1%	-3	-1%
O=C(CCN1CCc2ccccc2CC1)c1ccc2c(c1)OCCO2	-3	4.1µM*	-2	4%	-58*	4.6µM*
COC(=O)c1cc(Br)c(=O)n(CCN2CCCC2)c1	0	-19%	-1	5%	32	9%
Cc1ccc(C(C(=O)NC2CCCC2)N(C(=O)c2csnn2)c2cccc(F)c2)o1 (stereo not drawn)	0	-16%	-5	2%	13	-25%
CCN(CC)S(=O)(=O)c1cc(NS(=O)(=O)c2cccc(C(=O)O)c2)ccc1C	4	-12%	9	-6%	-8	1%
Cn1c(=O)c2c(-c3ccccc3Br)n(C(C)(C)C)cc2n(C)c1=O	nt	12µM*	nt	7%	nt	16µM*
O=C(/C=C/c1cccc(Cl)c1)c1ccc([N+](=O)[O-])o1	5	0.58µM*	2	nt	-102*	0.58µM*
CCCCc1c(O)c2ccccc2[nH]c1=O	0	-2%	0	2%	-9	-9%
O=C(CCC1CCCN(C(=O)c2ccsc2)C1)NCc1ccc(F)c(F)c1 (stereo not drawn)	14	?	-5	6%	18	?
Cc1cccc(C(=O)Nc2ccc(S(=O)(=O)N(Cc3ccccc3)c3ccccc3)cc2)c1	nt	10µM*	nt	3%	nt	?
CC(C)C(=O)Nc1cccc(C(=O)N2CCCCC2C)c1 (stereo not drawn)	0	15µM*	21	5%	13	18µM*
COc1ccc(-n2cc(CNCCCn3ccnc3)c(-c3ccccc3Cl)n2)cc1	-9	?	-15	9%	0	?
C(=N\Nc1ccc2ccccc2n1)/c1ccc2c(c1)OCCO2	-8	?	-7	5%	0	?
COc1ccccc1CN(C)CC(=O)Nc1ccccc1-c1ccccc1	-8	23µM*	4	-1%	-82*	?
Cc1cccc(NS(=O)(=O)c2ccc3c(c2)CCN3C(=O)CCC(=O)O)c1	6	9%	-1	nt	37	-8%
CSc1cccc(NC(=O)C2CCCN(S(=O)(=O)c3ccc4c(c3)CCCN4C(C)=O)C2)c1 (stereo not drawn)	nt	21µM*	nt	1%	nt	18µM*
SMILES	CtBP-E1A blk	DT40 TDP1 no CPT	Six1-Eya2 inh	TDP1 inh	IL-1B inflam inh	DT40 TDP1 CPT
Cc1cc(N/N=C/c2ccccc2[N+](=O)[O-])nc(-n2nc(C)cc2C)n1	-4	0.92µM*	-13	11%	-97*	1.2µM*
CCOC(=O)N1CCN(C(=O)C[C@@H]2C[C@@]3(C(=O)OC)CC(C)(C)CC=C3N(CCc3ccc(OC)c(OC)c3)C2=O)CC1	-3	16µM*	-5	nt	?	?
COc1ccc(N2CCN(C(=O)c3ccc(Nc4nc5ccccc5n5nnnc45)cc3)CC2)cc1	nt	?	nt	-4%[12.3 µM]	nt	?
O=C(CN1CCN(c2ccccn2)CC1)Nc1cc(C(F)(F)F)ccc1Cl	0	18µM*	-7	4%	-13	?
COc1ccc(-n2c(-c3ccco3)nc3c(cnn3-c3ccccc3Cl)c2=O)cc1	nt	?	nt	5%	nt	?
O=C(CCl)NCCCN(C(=O)C(Cl)Cl)c1ccc([N+](=O)[O-])cc1	nt	13µM*	24	7%	0	9.2µM*
O=C(O)c1ccccc1SCC(=O)N1c2ccccc2Sc2ccccc21	-3	-3%	-2	8%	16	-13%
COC(=O)c1c(NC(=O)c2nc3ccccc3s2)sc2c1CCN(C(C)=O)C2	-1	6.5µM*	-6	1%	?	7.3µM*
CN(C)CCCNc1nc2cc(-c3ccccc3CO)sc2c(=O)n1C	1	-2%	0	nt	0	-16%
COc1ccc(NC(=O)CCCn2c(=O)c3sccc3n(Cc3ccc(C)cc3C)c2=O)cc1	19	16µM*	-5	0%	-30	21µM*
c1ccc(C(c2nnnn2C2CCCC2)N2CCCCCC2)nc1 (stereo not drawn)	-4	?	-6	4%	4	-20%
O=C(Nc1ccc(Cl)cc1F)c1cc(S(=O)(=O)NC2CCCCCC2)ccc1F	nt	?	nt	7%	nt	21µM*
c1ccc(N=P(c2nc3ccccc3o2)(N2CCOCC2)N2CCOCC2)cc1	3	1%	0	4%	-11	?
Cc1ccc(S(=O)(=O)C2(C(=O)Nc3ccc(Cl)c(C(F)(F)F)c3)CC2)cc1	nt	16µM*	nt	1%	nt	?
COc1ccc(NC(=S)N=Nc2c(O)[nH]c3ccccc23)cc1	nt	5.8µM*	?	10%	34	8.2µM*
Cc1ccc2nc(-c3ccccc3)c(Cc3ccccn3)n2c1	-13	?	-20	nt	25	?
CN(C)S(=O)(=O)c1ccc2c(c1)C(=NO)c1cc(S(=O)(=O)N(C)C)ccc1-2	8	8.2µM*	-6	nt	9	?
